Measured values reported in ChEMBL document CHEMBL1201862, “PubChem BioAssay data set” (2004).
Hit rate of the full screen: of about 400,000 compounds, about 2,100 (0.53%) were called active. Roughly 14% stayed inconclusive and do not appear here. How the calls were made is not given here. The entries come from a sample that favours actives as a whole.

What follows are molecules tested against Ataxin-2 (Homo sapiens) (UniProt Q99700) (assay: qHTS for Inhibitors of ATXN expression.).
Type: functional

Ataxin-2 (Homo sapiens), sequence (Q99700 whole entry): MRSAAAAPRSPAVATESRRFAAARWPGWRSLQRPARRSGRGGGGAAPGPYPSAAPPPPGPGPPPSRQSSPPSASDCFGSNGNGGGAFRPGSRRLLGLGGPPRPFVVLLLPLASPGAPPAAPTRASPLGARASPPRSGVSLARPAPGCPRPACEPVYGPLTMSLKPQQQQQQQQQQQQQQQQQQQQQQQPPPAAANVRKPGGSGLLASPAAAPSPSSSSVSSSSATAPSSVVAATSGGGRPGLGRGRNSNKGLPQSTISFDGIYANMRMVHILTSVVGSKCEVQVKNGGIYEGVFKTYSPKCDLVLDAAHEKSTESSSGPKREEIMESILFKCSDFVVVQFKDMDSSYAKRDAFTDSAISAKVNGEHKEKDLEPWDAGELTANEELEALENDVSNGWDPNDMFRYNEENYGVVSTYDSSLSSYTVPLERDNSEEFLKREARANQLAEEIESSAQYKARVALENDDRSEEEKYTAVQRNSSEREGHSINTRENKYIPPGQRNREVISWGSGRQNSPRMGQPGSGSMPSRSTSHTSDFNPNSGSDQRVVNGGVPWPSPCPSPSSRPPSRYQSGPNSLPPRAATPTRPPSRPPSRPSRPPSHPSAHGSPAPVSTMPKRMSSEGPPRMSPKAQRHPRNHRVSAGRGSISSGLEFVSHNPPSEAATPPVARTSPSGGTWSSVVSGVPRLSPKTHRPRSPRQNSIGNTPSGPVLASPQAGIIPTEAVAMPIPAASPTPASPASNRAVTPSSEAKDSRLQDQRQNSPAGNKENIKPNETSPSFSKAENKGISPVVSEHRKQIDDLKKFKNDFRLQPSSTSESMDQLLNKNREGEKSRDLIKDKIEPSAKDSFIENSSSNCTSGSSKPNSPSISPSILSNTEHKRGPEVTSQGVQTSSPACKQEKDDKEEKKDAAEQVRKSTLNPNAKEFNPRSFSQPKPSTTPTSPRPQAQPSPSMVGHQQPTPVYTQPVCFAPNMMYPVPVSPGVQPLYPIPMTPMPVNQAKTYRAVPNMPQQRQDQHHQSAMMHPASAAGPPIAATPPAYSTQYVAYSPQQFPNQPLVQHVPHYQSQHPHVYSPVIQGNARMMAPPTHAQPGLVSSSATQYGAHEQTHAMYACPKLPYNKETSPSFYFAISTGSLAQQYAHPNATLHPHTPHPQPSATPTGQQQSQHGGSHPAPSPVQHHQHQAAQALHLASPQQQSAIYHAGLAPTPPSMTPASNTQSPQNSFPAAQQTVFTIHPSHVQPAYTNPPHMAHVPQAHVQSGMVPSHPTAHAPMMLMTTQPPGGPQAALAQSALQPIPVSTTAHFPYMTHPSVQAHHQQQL

Compound | Potency
COc1cc(/C=C(\C#N)C(=O)Nc2cc(C(F)(F)F)ccc2Cl)ccc1OCC(=O)Nc1cccc(C(F)(F)F)c1 | inactive
N=C(N)NS(=O)(=O)c1ccc(NC(=S)NC(=O)Cc2ccc(Cl)cc2)cc1 | inactive
CN(CC(=O)Nc1ccccc1Cl)C(=O)CN1C(=O)NC(c2ccccc2)(c2ccccc2)C1=O | inactive
COc1cc(OC)nc(-n2ncc(Br)c(Br)c2=O)n1 | 10.6 µM (active)
Cc1ccc(Nc2ncc(C(=O)N3CCN(c4ccc(F)cc4)CC3)c3ccccc23)cc1Cl | inactive
Cc1c(Cl)cccc1NC(=O)CN1CCN(CCNC=C2C(=O)CC(c3ccccc3)CC2=O)CC1 (stereo unspecified) | inactive
CCc1ccc(NC(=O)CCNS(=O)(=O)c2cccs2)cc1 | inactive
Sc1nnc(-c2ccco2)n1-c1ccc(Br)cc1 | inactive
CCCc1nnc(SCC(=O)Nc2ccccc2F)o1 | inactive
CSC1=NCCN1S(=O)(=O)c1ccc(F)cc1 | inactive
COc1cc2ccc(=O)oc2c(O[C@@H]2O[C@H](CO)[C@@H](O)[C@H](O)[C@H]2O)c1O | inactive
Nc1c(C(=O)NCc2ccco2)c2nc3ccccc3nc2n1CCc1ccc(F)cc1 | inactive
COc1cc2nc(N(CCCN(C)C)C(=O)c3ccc(C(=O)c4ccccc4)cc3)sc2cc1OC | 44.7 µM (active)
Cc1nn(-c2ccccc2)c(Cl)c1C(=O)NNC(=O)c1ccncc1 | inactive
COCCCn1/c(=N/C(C)=O)c(C#N)cc2c(=O)n3cccc(C)c3nc21 | inactive
CC(C)N(C(=O)CS(=O)(=O)c1ccc(Cl)c(Cl)c1)C(C)C | inactive
CC(=NNc1nc2ccccc2s1)c1ccncn1 | 10 µM (active)
O=C1OCCN1C(=O)[C@H]1[C@H](c2ccc(Cl)cc2)C(c2ccc(F)cc2)=NN1c1ccc(Br)cc1 | inactive
CCCCN(C)S(=O)(=O)c1ccc(C(=O)Nc2sc3c(c2C(N)=O)CC(C)(C)NC3(C)C)cc1 | inactive
COc1cc(/C=C(\CC(=O)O)c2nc3ccccc3s2)cc(OC)c1O | inactive
Fc1cccc(/C=N/Nc2cc(N3CCOCC3)ncn2)c1 | inactive
CC(=O)NCCNc1nc2c(-c3cccc(C(F)(F)F)c3)nnn2c2ccccc12 | inactive

Compound | Potency
CCn1c(=O)c(C(=O)Nc2ccc(C)cc2)c(O)c2ccccc21 | inactive
CCN1C(=O)[C@@H]2Cc3c([nH]c4ccccc34)C(c3ccc(OC)cc3)N2C1=S (stereo partly specified) | inactive
Cc1cccc(NC(=O)c2cc(Cl)nc3ccccc23)n1 | inactive
C=Cc1ccc(Cn2c(C(=O)O)c(CNCCc3ccco3)c3ccc(C)cc32)cc1 | 22.4 µM (active)
COc1ccccc1NC(=O)C1=C(C)Nc2nc(SCc3ccccc3)nn2C1c1cccc(O)c1 (stereo unspecified) | 31.6 µM (active)
CCN(CC)c1ccc2c(C)c(CN3CCOCC3)c(=O)oc2c1 | inactive
CCCc1cc(=O)oc2cc(OCC(=O)NCCN3CCOCC3)c(Cl)cc12 | inactive
Cc1nn(CCCC(=O)NCc2ccc(F)cc2)c(=O)c2nccn12 | inactive
Nc1nc2nc(-c3cccs3)cc(C(F)(F)F)n2n1 | inactive
NC(Cc1ccc(F)cc1)c1csc(Nc2ccc(C(=O)c3ccccc3)cc2)n1 (stereo unspecified) | 39.8 µM (active)
CCc1ccc2c(CN3CCc4cc(OC)c(OC)cc4C3)cc(=O)oc2c1 | inactive
O=C1NC(=S)S/C1=C/c1ccc(N2CCOCC2)o1 | 10 µM (active)
Cc1cccc(N2CCN(C(S)=Nc3ccc4nc(N5CCN(C)CC5)cc(C)c4c3)CC2C)c1 (stereo unspecified) | 39.8 µM (active)
Cc1cc(C)cc(OCC(O)CN2CCC(CN3C(=O)c4cccc5cccc(c45)C3=O)CC2)c1 (stereo unspecified) | 28.2 µM (active)
CCCn1c(=N)c(C(=O)NC2CCCC2)cc2c(=O)n3cccc(C)c3nc21 | inactive
Cc1cc(S(=O)(=O)c2ccc([N+](=O)[O-])cn2)ccc1Br | 29.9 µM (active)
Cc1nc(N2CCN(c3ccccc3F)CC2)nc(O)c1C | inactive
Cn1c(CNc2ccccc2O)nc2ccccc21 | inactive
Nc1ccccc1SC(C[N+](=O)[O-])c1ccccc1 (stereo unspecified) | 39.8 µM (active)
CCCCCCCCNCCS(=O)(=O)NCc1ccccc1 | 31.6 µM (active)
COCCNC(=O)c1c(N)n(-c2ccccc2)c2nc3ccccc3nc12 | inactive
N#Cc1c(-c2cccc(Br)c2)cc(-c2ccco2)nc1O | inactive

Compound | Potency
Oc1nc(-c2ccccn2)nc2sc(-c3ccccc3)cc12 | inactive
CC(=O)Nc1cc(-c2cccc(NS(C)(=O)=O)c2)cn2c(-c3cccc(C(F)(F)F)c3)cnc12 | 35.5 µM (active)
Cc1ccc(-c2nc(C[S+]([O-])CC(=O)NCCN3CCCCCC3)c(C)o2)cc1 (stereo unspecified) | inactive
CCCC/N=C1\C(=O)N(C)c2cccc3c(O)c4ccccc4c1c23 | inactive
CCN1CCN(Cc2ccc(NC(=O)c3ccc(C)c(NC(=O)c4cccc5[nH]ccc45)c3)cc2C(F)(F)F)CC1 | 35.5 µM (active)
CCN(c1ccccc1)c1nc(=O)c2cccnc2s1 | inactive
CC1CCCN(Cc2c(O)ccc3c2O/C(=C\c2ccco2)C3=O)C1 (stereo unspecified) | inactive
O=C(Oc1cc2oc(=O)c3c(c2cc1Cl)CCCC3)c1cccs1 | inactive
CC1(C)NC(=O)N(CC(=O)N2CCN(S(=O)(=O)c3cc(Cl)ccc3Cl)CC2)C1=O | inactive
Cc1ccc(OCCn2cnc(Cl)c2Cl)cc1 | inactive
O=C(C1=C(c2ccccc2)C(=O)c2ccccc2C1=O)c1ccccc1 | 7.08 µM (active)
CC(=O)NC(CC(C)C)C(=O)NC(Cc1ccccc1)C(=O)CCl (stereo unspecified) | 18.9 µM (active)
CN1CCN(c2ccc([N+](=O)[O-])c(-n3nc(-c4ccccc4)c4ccccc4c3=O)c2)CC1 | 35.5 µM (active)
CNc1ccc(N=Nc2cc[n+]([O-])cc2C)cc1C | 28.2 µM (active)
CN(Cc1ccccc1)S(=O)(=O)c1csc(C(N)=O)c1 | inactive
Cc1ccc(NC(=S)N/N=C/c2ccc([N+](=O)[O-])s2)cc1 | 39.8 µM (active)
Cc1ccc(Nc2nc(-c3ccccc3)c(CC(=O)O)s2)cc1 | inactive
NNC(=O)c1oc2nc(-c3ccco3)cc(-c3ccco3)c2c1N | inactive
CCOC(=O)CN1N=C(c2ccc(Cl)cc2)CCC1=O | inactive
Cc1cccc2c3c([nH]c12)C(=O)CC(C)(C)S3 | inactive
C=CCNC(=O)C(C#N)c1nc2ccccc2nc1N1CCCCCC1 (stereo unspecified) | inactive
CCCCN(C(=O)CSc1nnc2ccccn12)c1c(N)n(Cc2ccccc2)c(=O)[nH]c1=O | inactive

Compound | Potency
O=C(NNc1ccccc1Br)C(O)(c1cccc(C(F)(F)F)c1)c1cccc(C(F)(F)F)c1 | 20 µM (active)
Cc1ccc(OCCn2cnc3ccccc3c2=O)c([N+](=O)[O-])c1 | inactive
CCOc1ccc(C(=O)c2oc3ccccc3c2NC(=O)c2cc(-c3ccccc3)on2)cc1 | inactive
CC1(C)C/C(=N\O)C(C(O)c2cccc([N+](=O)[O-])c2)C(C)(C)N1 (stereo unspecified) | inactive
C=COC(=O)c1sc2nc(C)cc(C)c2c1N | inactive
COC(=O)Cc1c(C)c2cc3c(c(C)c2oc1=O)OCN(CCc1ccc(OC)cc1)C3 | inactive
CCOc1ccccc1Oc1c[nH]nc1-c1ccc(OCC(=O)NN)cc1O | inactive
Cc1ccc(C2N(C)C(=O)c3ccccc3N2C)cc1 (stereo unspecified) | inactive
Oc1c(Br)cc(Br)cc1/C=N\c1cccnc1 | inactive
O=S(=O)([N-]c1nc2ccccc2nc1-[n+]1ccn(Cc2ccccc2)c1)c1ccc(Cl)cc1 | inactive
CC(C)CC(COCc1cccc(C(F)(F)F)c1)N1CCN(C(=O)c2cccc(C(F)(F)F)c2)CCC1=O (stereo unspecified) | 31.6 µM (active)
Cc1c(C)c2cc(Cl)c(O)c(CN(C)C)c2oc1=O | inactive
CCN(CC)CCNC(=O)c1cc(-c2ccc(Br)s2)nc2ccccc12 | 39.8 µM (active)
COc1ccc(N(CC(=O)Nc2ccccc2Cl)S(=O)(=O)c2ccc(C)cc2)cc1OC | inactive
O=S(=O)(NCc1ccccc1)c1ccc(S(=O)(=O)N2CCCC2)cc1 | inactive
CCOC(=O)N1CCN(CC(O)COc2cc(C)cc(C)c2)CC1 (stereo unspecified) | inactive
C=CCN1C(=O)/C(=C/c2ccc(OC)cc2)S/C1=N/c1nccs1 | inactive
Cc1noc(C)c1COc1ccc(C(=O)NCCc2ccc(S(N)(=O)=O)cc2)cc1 | inactive
CCOc1ccc(C(=O)C2=C(O)C(=O)N(c3ncccn3)C2c2ccc(C)cc2)cc1 (stereo unspecified) | inactive
CCOc1cc(/C=N/NC(=O)C(C)Sc2ccccc2)ccc1O (stereo unspecified) | inactive
Cc1c(NC(=O)C(C)OC(=O)c2cccc(S(=O)(=O)N3CCOCC3)c2)c(=O)n(-c2ccccc2)n1C (stereo unspecified) | inactive
COC(=O)c1cc(S(=O)(=O)N2CCN(Cc3ccccc3)CC2)cn1C | inactive

Compound | Potency
Cc1cc(C(=O)CCl)c(C)n1CCc1ccc(F)cc1 | 37.7 µM (active)
COc1ccc(S(=O)(=O)N2CCOCC2)cc1NC(=O)COC(=O)c1oc2ccccc2c1C | inactive
COc1ccc2cc3cc(C(=O)Nc4ccccc4N4CCN(C)CC4)oc3nc2c1 | 39.8 µM (active)
CC(C(=O)N1CCCCCC1)c1ccc([N+](=O)[O-])cc1 (stereo unspecified) | inactive
CCC1CCCCN1C(=O)c1ccc(OC2CCN(C(=O)COC)CC2)cc1 (stereo unspecified) | inactive
COc1ccc(OCC(O)CNC(=O)c2c(-c3ccccc3)noc2C)cc1 (stereo unspecified) | inactive
COc1cccc(Nc2nc(C(N)C3CCCCC3)cs2)n1 (stereo unspecified) | 39.8 µM (active)
CC(c1ccon1)N(C)C(=O)c1cnn(-c2ncc3c(n2)-c2ccccc2CC3)c1C1CC1 (stereo unspecified) | inactive
N#CC1=CN(Cc2ccccc2)C=C(/C=N/Nc2ccccc2)C1 | inactive
COc1ccc(N2CC(C(=O)N[C@@H](C)C(=O)NCc3ccccc3OC)CC2=O)cc1 (stereo partly specified) | inactive
Cc1cc(C)cc(N2C(=O)C=CC2=O)c1 | 28.2 µM (active)
CC(=O)Nc1ccc(NC(=O)C(C)OC(=O)c2ccccc2C(=O)c2ccc(Cl)c([N+](=O)[O-])c2)cc1 (stereo unspecified) | 39.8 µM (active)
O=C(OCCN1C(=O)c2cccc3c(N4CCOCC4)ccc(c23)C1=O)c1ccc(Cl)cc1Cl | inactive
CCc1ccc([C@@H]2CC=C(C(=O)O)[C@H](c3ccc(C(C)(C)C)cc3)N2S(=O)(=O)c2ccc(C)cc2)cc1 | 35.5 µM (active)
COn1c(C)c(C)c2c3nonc3ccc21 | inactive
CCOc1ccccc1N(CC(=O)NCCSc1ccccn1)S(=O)(=O)c1ccccc1 | inactive
O=C(NCc1cccnc1)/C(=C/c1ccc(-c2ccc(Cl)cc2)o1)S(=O)(=O)c1ccccc1 | 35.5 µM (active)
CCCn1nc(NC(=O)CC(C)C)c2cc3cccc(C)c3nc21 | inactive
